# TexasRed autofl = qHTS Assay for Spectroscopic Profiling in Texas Red Spectral Region | Compound fluorescence, Texas Red channel, 547/618 nm; active compounds read high | max dye-equivalent concentration, M | 0.06% of 59,000 active | AID 587, 2007; in the data active = max dye-equivalent concentration above about 10 nM; inconclusive = between about 1.1 nM and that limit
#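 Pin-transferred compounds and Texas Red standards go into 100 mM Tris buffer, pH 8.0. After 15 min at room temperature, plates are imaged with 547/618 nm filters. Each value is a dye-equivalent concentration derived from the per-plate dye curve.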
# A647 fluor = qHTS Assay for Spectroscopic Profiling in A647 Spectral Region; max dye-equivalent concentration, M; 59,000 tested, under 10 active; AID 592, 2007; Compound fluorescence, A647 channel (570/671 nm), Tris buffer;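 note: values scaled relative to a standard on each plate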
#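 Buffer was dispensed, compounds and Alexa 647 standards were pin-transferred, and plates sat 15 min at room temperature. Intensity at 570/671 nm was then converted to dye-equivalent concentration using the plate's A647 standard curve.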
# A488 fluor = qHTS Assay for Spectroscopic Profiling in A488 Spectral Region; 0.1% of 59,000 active; AID 591, 2007; compound autofluorescence, A488 spectral region, dye equivalency; Compound Type: qHTS ECL - MLSMR; max dye equivalency, M
#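 Intrinsic compound fluorescence is measured in 100 mM Tris buffer at pH 8.0 following 15 min incubation at room temperature. Intensities at 480 nm excitation/540 nm emission are calibrated to an on-plate A488 concentration series, giving dye-equivalent concentrations.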
# Resorufin autofl = qHTS Assay for Spectroscopic Profiling in Resorufin Spectral Region | max dye-equivalent concentration, M | 0.04% of 59,000 active | Compound fluorescence, resorufin region 547/598 nm, buffer; active compounds read high
#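 Compounds in 100 mM Tris buffer, pH 8.0, incubated 15 min at room temperature, then read with 547 nm excitation and 598 nm emission filters. Fluorescence was converted to dye-equivalent concentration using an on-plate six-point resorufin standard curve.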
# Fluorescein autfl = qHTS Assay for Spectroscopic Profiling in Fluorescein Spectral Region; Compound autofluorescence, 480/540 nm, fluorescein-equivalent; active compounds read high; max fluorescein-equivalent concentration, M; 0.91% of 59,000 active; in the data active = max fluorescein-equivalent concentration above about 10 nM; inconclusive = between about 1.1 nM and that limit
#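 Read-out is intrinsic compound fluorescence at 480/540 nm (excitation/emission), expressed as dye-equivalent concentration using a fluorescein standard series run on every plate. Compounds sat 15 min at room temperature in 100 mM Tris, pH 8.0.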
# Rhodamine fluor = qHTS Assay for Spectroscopic Profiling in Rhodamine Spectral Region; Rhodamine-region fluorescence, 547/598 nm, Tris buffer; active compounds read high; AID 594, 2007; max dye-equivalent concentration, M; 0.05% of 59,000 active; in the data active = max dye-equivalent concentration above about 11 nM; inconclusive = between about 1.1 nM and that limit
#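 A six-point rhodamine series on each plate calibrates the signal. Compounds sit in 100 mM Tris (pH 8.0) for 15 min at ambient temperature before imaging through 547 nm/598 nm filters.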
# The depositor's hits bear a star; i = inactive; u = inconclusive; ! = not confirmed by another sample. Most compounds without a hit are left out; they make up all but 0.96% or so of the library. Unless noted, the rule behind the calls is not given here.
SMILES,TexasRed autofl,A647 fluor,A488 fluor,Resorufin autofl,Fluorescein autfl,Rhodamine fluor
COc1ccccc1C1C=C(c2ccc(Cl)cc2)Nc2nc(N3C(=O)CCC3=O)nn21 (centres undefined),i,4.4e-08,i,i,u,i
Nc1nc(N)c(N=Nc2ccc(C(=O)O)c(O)c2)c(N)n1,i,1e-09,i,i,1.4e-08M*,i
CCn1nnnc1-c1ccc(OC)c(S(=O)(=O)N2CCCCC2)c1,u,2.3e-08,i,i,u,i
Nc1cc(C(=O)O)[nH]c(=O)n1,i,6.4e-09,i,i,1.1e-08M*,i
CCCCOc1ccc(-c2c(C#N)c(N)nc(SCC(N)=O)c2C#N)cc1,u,3.5e-08,i,i,1e-08M*,u
CC1(C)N([O-])C(c2cccs2)=C[N+]1=O,u,3.8e-09,i,i,i,i
Cc1ccc(-c2cc(-c3nnc(SCC(=O)N(C)CCC#N)n3N)c3ccccc3n2)cc1,i,1.1e-09,i,i,1.1e-08M*,i
COc1cccc2c1C(=N)c1c(O)c3c(c(O)c1C2=O)C[C@](O)(C(C)=O)C[C@@H]3O[C@H]1C[C@H](N)[C@@H](O)[C@H](C)O1,1e-08M*,2e-08,i,i,i,u
CCOC(=O)C(NC(C)=O)(OCc1ccc(F)cc1)C(F)(F)F (centres undefined),i,1.4e-08,i,i,i,i
CC1=C(C#N)C(=O)OC(C)(C)C1,i,1e-09,u,i,5e-08M*,i
C=CCNC(=O)C(C#N)c1nc2ccccc2nc1N1CCCCCC1 (centres undefined),i,1e-09,i,i,1.3e-08M*,i
O=C1NC(c2ccccn2)Nc2sc3c(c21)CCC3 (centres undefined),u,9.1e-09,i,i,i,i
CCN1C(=S)SC(=O)C1=C1C=C(C)N(CCO)C(C)=C1,i,1e-09,i,i,u,i
C=CCn1c(O)c(CN2CCOCC2)c(C)c(C#N)c1=O,u,5.3e-09,i,i,1.3e-08M*,i
CC1(C)CC(=O)C2=C(C1)OC(N)=C(C#N)C21CCN(Cc2ccccc2)CC1,i,3.7e-08,u,i,3.2e-08M*,i
Cc1ccc(-c2c3c(=O)n(C)c(=O)n(C)c3c3c(C)cc(C)nn23)cc1,u,2.7e-08,i,i,1.3e-08M*,i
C=CCOc1cccc(C2C(C(=O)c3ccc(C)o3)=C(O)C(=O)N2c2nccs2)c1 (centres undefined),i,1.9e-08,u,i,3.6e-08M*,i
CC(=O)NCCN=C(C)c1sc2ccccc2c1O,u,3.7e-08,i,i,u,i
CC(C)N1CC=C2C(C#N)=C(N)C(C#N)(C#N)C(c3ccccc3)C2C1 (centres undefined),i,5.5e-08,u,i,1.6e-07M*,i
CCOC(=O)c1n[nH]c2ccccc12,i,4e-08,i,i,u,i
CCOC(=O)C1CCN(c2nc3ccccc3nc2C(C#N)C(=O)NCCc2ccccc2)CC1 (centres undefined),i,1e-09,i,i,2.3e-08M*,i
CN(C)S(=O)(=O)c1ccc2c(c1)/C(=C/c1cc3c([nH]1)CCCC3)C(=O)N2,i,2.6e-08,i,i,1.9e-08M*,i
CCCCOC(=O)CSc1nc(N)c(C#N)c(-c2ccc(OCC)cc2)c1C#N,u,1.4e-09,i,i,i,i
Cn1c(CN2CCCCC2)c(C#N)c2ccccc21,i,1e-09,i,i,2.5e-08M*,i
CCSC[C@@H](N)C(=O)O,i,1e-09,i,i,i,i
SMILES,TexasRed autofl,A647 fluor,A488 fluor,Resorufin autofl,Fluorescein autfl,Rhodamine fluor
Cn1c(CN2CCOCC2)c(C#N)c2ccccc21,i,1e-09,i,i,u,i
CCCCCCOC(=O)C(C#N)c1nc2ccccc2nc1N1CCCCC1 (centres undefined),i,2.6e-08,i,i,1e-08M*,i
CCC(C)NC(=O)c1ccc(NC(=O)C2CCCO2)cc1 (centres undefined),i,2.2e-08,i,i,u,i
CC(=O)[C@H]1[C@H]2[C@H](C(=O)[C@@H]3OC[C@H]2O3)[C@@H]2c3ccccc3C=CN12,i,1.6e-08,i,i,u,i
O=C1c2cccnc2C(=O)N1Cc1ccc(F)cc1,i,1e-09,u,i,8.2e-08M*,i
Cc1nnc2sc(-c3ccc(NC(=O)c4cccnc4)cc3)nn12,u,4.9e-08,i,i,u,i
Cc1ccc(C)c(Cn2c(=O)c3c(nc4n3CCN4Cc3ccco3)n(C)c2=O)c1,i,3e-08,i,i,i,i
C=CCNc1nc(N)c(C(=O)Nc2cc(C)on2)s1,i,1e-09,i,i,i,i
O=c1nccc(NCc2ccco2)[nH]1,u,6.4e-09,i,i,u,i
CCOC(=O)C1CCCN(c2nc3ccccc3nc2C(C#N)C(=O)OCCOC)C1 (centres undefined),i,2.7e-08,i,i,u,i
CN1C(=O)c2cccc(NCCCN3C(=O)c4ccccc4C3=O)c2C1=O,i,1e-09,u,i,6.7e-08M*,i
CCOc1ccc(C2C=C(c3ccc(C)cc3)Nc3nnnn32)cc1 (centres undefined),i,1e-09,i,i,u,i
